# Key:
# Assay in all cases: Zn; 100 nM beta-estradiol; yeast GFP reporter, 12 h induction, 3 biological replicates
# [1] = target: RA three-finger array, finger 2 TSWNLRS (synthetic construct (mouse Zif268 …, UniProt P08046 333-418, E352N;T354R;R355A;R377T;D379W;H380N;T382R;T383S;D407A;E408N;R409L;K410V)); conditions: tags: estrogen receptor LBD - VP16 fusion (left out); vector residues GT and GS kept at the ends; dsDNA, one strand shown
# [2] = target: RA three-finger array, finger 2 ASSNLRA (synthetic construct (mouse Zif268 …, UniProt P08046 333-418, E352N;T354R;R355A;R377A;D379S;H380N;T382R;T383A;D407A;E408N;R409L;K410V)); conditions: tags: estrogen receptor LBD - VP16 fusion (left out); vector residues GT and GS kept at the ends; dsDNA, one strand shown
# [3] = target: RA three-finger array, finger 2 RSGNLRS (synthetic construct (mouse Zif268 …, UniProt P08046 333-418, E352N;T354R;R355A;D379G;H380N;T382R;T383S;D407A;E408N;R409L;K410V)); conditions: tags: estrogen receptor LBD - VP16 fusion (left out); vector residues GT and GS kept at the ends; dsDNA, one strand shown
# [4] = target: RA three-finger array, finger 2 QSGNLKS (synthetic construct (mouse Zif268 …, UniProt P08046 333-418, E352N;T354R;R355A;R377Q;D379G;H380N;T382K;T383S;D407A;E408N;R409L;K410V)); conditions: tags: estrogen receptor LBD - VP16 fusion (left out); vector residues GT and GS kept at the ends; dsDNA, one strand shown
# [5] = target: RA three-finger array, finger 2 QSGNLTE (synthetic construct (mouse Zif268 …, UniProt P08046 333-418, E352N;T354R;R355A;R377Q;D379G;H380N;T383E;D407A;E408N;R409L;K410V)); conditions: tags: estrogen receptor LBD - VP16 fusion (left out); vector residues GT and GS kept at the ends; dsDNA, one strand shown
# [6] = target: Zif268 (Egr1) fingers 1-3 (Mus musculus, UniProt P08046 333-418); conditions: dsDNA, one strand shown
# [7] = target: RA three-finger array, finger 2 TSYNLTR (synthetic construct (mouse Zif268 …, UniProt P08046 333-418, E352N;T354R;R355A;R377T;D379Y;H380N;T383R;D407A;E408N;R409L;K410V)); conditions: tags: estrogen receptor LBD - VP16 fusion (left out); vector residues GT and GS kept at the ends; dsDNA, one strand shown
# [8] = target: RA three-finger array, finger 2 RADNLTE (synthetic construct (mouse Zif268 …, UniProt P08046 333-418, E352N;T354R;R355A;S378A;H380N;T383E;D407A;E408N;R409L;K410V)); conditions: tags: estrogen receptor LBD - VP16 fusion (left out); vector residues GT and GS kept at the ends; dsDNA, one strand shown
# [9] = target: RA three-finger array, finger 2 DSSNLRS (synthetic construct (mouse Zif268 …, UniProt P08046 333-418, E352N;T354R;R355A;R377D;D379S;H380N;T382R;T383S;D407A;E408N;R409L;K410V)); conditions: tags: estrogen receptor LBD - VP16 fusion (left out); vector residues GT and GS kept at the ends; dsDNA, one strand shown
# [10] = target: RA three-finger array, finger 2 HSSNLTH (synthetic construct (mouse Zif268 …, UniProt P08046 333-418, E352N;T354R;R355A;R377H;D379S;H380N;T383H;D407A;E408N;R409L;K410V)); conditions: tags: estrogen receptor LBD - VP16 fusion (left out); vector residues GT and GS kept at the ends; dsDNA, one strand shown
# [11] = target: RA three-finger array, finger 2 RSDNLTR (synthetic construct (mouse Zif268 …, UniProt P08046 333-418, E352N;T354R;R355A;H380N;T383R;D407A;E408N;R409L;K410V)); conditions: tags: estrogen receptor LBD - VP16 fusion (left out); vector residues GT and GS kept at the ends; dsDNA, one strand shown
sequence,measurement,setting,value
GAGCATAAG,binding signal,[1],0.344 ± 0.012 mean GFP / mean GFP of Zif268 on its consensus site
same,binding signal,[2],0.875 ± 0.05 mean GFP / mean GFP of Zif268 on its consensus site
same,binding signal,[3],0.264 ± 0.005 mean GFP / mean GFP of Zif268 on its consensus site
same,binding signal,[4],0.226 ± 0.01 mean GFP / mean GFP of Zif268 on its consensus site
GAGCAAAAG,binding signal,[5],0.251 ± 0.044 mean GFP / mean GFP of Zif268 on its consensus site
same,binding signal,[3],0.138 ± 0.011 mean GFP / mean GFP of Zif268 on its consensus site
same,binding signal,[4],0.463 ± 0.041 mean GFP / mean GFP of Zif268 on its consensus site
GAGAAGAAG,binding signal,[1],0.437 ± 0.032 mean GFP / mean GFP of Zif268 on its consensus site
same,binding signal,[3],0.587 ± 0.052 mean GFP / mean GFP of Zif268 on its consensus site
GCGTGGGTG,binding signal,[6],0.878 mean GFP / mean GFP of Zif268 on its consensus site
GCGTGGGAG,binding signal,[6],0.755 mean GFP / mean GFP of Zif268 on its consensus site
GCGTGGGCG,binding signal,[6],1 mean GFP / mean GFP of Zif268 on its consensus site
GAGCAGAAG,binding signal,[7],0.098 mean GFP / mean GFP of Zif268 on its consensus site
same,binding signal,[8],0.267 ± 0.016 mean GFP / mean GFP of Zif268 on its consensus site
same,binding signal,[1],1.13 ± 0.189 mean GFP / mean GFP of Zif268 on its consensus site
same,binding signal,[2],0.103 ± 0.004 mean GFP / mean GFP of Zif268 on its consensus site
same,binding signal,[3],0.997 ± 0.075 mean GFP / mean GFP of Zif268 on its consensus site
same,binding signal,[4],0.174 ± 0.003 mean GFP / mean GFP of Zif268 on its consensus site
GAGCACAAG,binding signal,[9],0.498 ± 0.055 mean GFP / mean GFP of Zif268 on its consensus site
same,binding signal,[2],0.225 ± 0.031 mean GFP / mean GFP of Zif268 on its consensus site
same,binding signal,[10],0.472 ± 0.086 mean GFP / mean GFP of Zif268 on its consensus site
same,binding signal,[4],0.219 ± 0.008 mean GFP / mean GFP of Zif268 on its consensus site
GAGGAGAAG,binding signal,[7],0.873 ± 0.063 mean GFP / mean GFP of Zif268 on its consensus site
same,binding signal,[1],0.103 ± 0.007 mean GFP / mean GFP of Zif268 on its consensus site
same,binding signal,[11],0.986 ± 0.121 mean GFP / mean GFP of Zif268 on its consensus site
same,binding signal,[3],0.149 ± 0.009 mean GFP / mean GFP of Zif268 on its consensus site
GCGTGGGGG,binding signal,[6],0.059 mean GFP / mean GFP of Zif268 on its consensus site
GCGTGGGCC,binding signal,[6],0.147 mean GFP / mean GFP of Zif268 on its consensus site

# Source: publication PMC3919609, “Deep sequencing of large library selections allows computational discovery of diverse sets of zinc fingers that bind common targets”
